Several values for one entry are separate records, joined by “and”; a condition that tells them apart may be missing. Equal values may be shown once. Activity calls are given as the source filed them.
Assays:
[1] = A549 cell viability effects, profiling panel, calcein-AM fluorescence, 48 h, basal (AID 1162); conditions: higher = more signal
[2] = adipocyte viability effects, profiling panel, cell-based, 3T3-L1 adipocytes, calcein-AM fluorescence, 48 h, basal (AID 1163); conditions: 3T3-L1 adipocytes viability, higher = more signal
[3] = HepG2 cell viability effects, profiling panel, calcein-AM fluorescence, 48 h, basal (AID 1164); conditions: higher = more signal
[4] = MM1S cell viability effects, profiling panel, calcein-AM fluorescence, 48 h, basal (AID 1165); conditions: higher = more signal;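 also: viability of MM1S multiple myeloma cells under basal unstimulated conditions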
[5] = basal RPMI8226 viability, no added stimulus, profiling panel, cell-based, calcein-AM fluorescence, 48 h, PK04 Diversity Set (AID 1166); conditions: RPMI8226 myeloma viability, higher = more signal;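 also: cells grown under basal conditions without added stimulus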
[6] = basal HepG2 mitochondrial membrane potential changes, profiling panel, cell-based, JC-1 fluorescence, 24 h, 100 nL compound (AID 1167); conditions: higher = more signal
[7] = basal 3T3-L1 adipocyte mitochondrial potential changes, profiling panel, cell-based, JC-1 fluorescence, 3T3-L1 adipocytes, 24 h, 100 nL compound (AID 1168); conditions: JC-1 mitochondrial fluorescence, higher = more signal, called active from +8 up or from −8 down
[8] = basal RPMI8226 mitochondrial membrane potential changes, profiling panel, cell-based, JC-1 fluorescence, 24 h, 100 nL compound (AID 1169); conditions: RPMI8226 myeloma, JC-1 mitochondrial potential fluorescence, higher = more signal
[9] = basal MM1S mitochondrial membrane potential changes, profiling panel, cell-based, JC-1 fluorescence, 24 h, 100 nL compound (AID 1170); conditions: higher = more signal
[10] = A549 lung cancer cell viability effects, profiling panel, resazurin fluorescence, 24 h, PK04 Diversity Set (AID 1171); conditions: higher = more signal, called active from +8 up or from −8 down
Also: test concentration not given here.

What does the source list for C=C[C@H](C)[C@@H](O)c1ccc(OCCO)cc1?
z-score [1]: 0.235 and -0.066; z-score [2]: 0.101 and -0.192; z-score [3]: -0.211 and 0.619; z-score [4]: 0.529 and -0.301; z-score [5]: -0.528 and 0.864; z-score [6]: -0.368 and 0.814; z-score [7]: 0.428 (inactive) and 0.45 (inactive); z-score [8]: -0.961 and 0.99; z-score [9]: 0.976 and -0.205; z-score [10]: 0.0233 (inactive) and -0.361 (inactive)

For CC(CO)N1C(=O)[C@@H]2C3C(=O)OCCC=C[C@H]3OC23C=CCN(Cn2nnc4ccccc42)C(=O)[C@@H]13 (stereo not given in full), which z-score [1] is on record?
Its z-score is -0.515 and 0.432.

What about the z-score [2] of the same molecule?
The z-score was -0.101 and 0.061.

What about the z-score [3] of the same molecule?
The z-score was -0.562 and -0.713.

What about the z-score [4] of the same molecule?
The z-score was 0.922 and -0.0987.

What about the z-score [5] of the same molecule?
Its z-score is -0.28 and 0.0829.

What about the z-score [6] of the same molecule?
The z-score was -1.01 and -0.375.

What about the z-score [7] of the same molecule?
Its z-score is -0.259 (inactive) and -1.12 (inactive).

And the z-score [8]?
The z-score was 0.46 and -0.0108.

And the z-score [9]?
The z-score was 0.198 and -0.363.

What about the z-score [10] of the same molecule?
Its z-score is -0.116 (inactive) and 0.785 (inactive).

For C=CCN(CCCC)C(=O)C1N(CCCCCCO)C(=O)C2C(C(=O)O)C3C=CC21O3 (stereo not given), which z-score [1] is on record?
The z-score was -0.835 and -0.441.

What about the z-score [2] of the same molecule?
Its z-score is 0.221 and -0.0736.

And the z-score [3]?
The z-score was -1 and -0.393.

What about the z-score [4] of the same molecule?
The z-score was 0.62 and 1.32.

And the z-score [5]?
The z-score was 0.646 and -0.44.

And the z-score [6]?
The z-score was -0.253 and -0.939.

And the z-score [7]?
The z-score was 0.051 (inactive) and -0.617 (inactive).

And the z-score [8]?
Its z-score is 0.221 and 0.855.

And the z-score [9]?
The z-score was -0.00969 and -0.273.

And the z-score [10]?
Its z-score is -0.59 (inactive) and -0.439 (inactive).

Which results are given for Cc1ccc(S(=O)(=O)N[C@H]2COC(=O)[C@@H](C)COC(=O)[C@H](C)NC(=O)CC=C[C@H]2C)cc1?
z-score [1]: 0.437; z-score [2]: 0.0608; z-score [3]: -0.107; z-score [4]: 0.143; z-score [5]: 0.0608; z-score [6]: 0.125; z-score [7]: 0.198 (inactive); z-score [8]: -0.137; z-score [9]: 0.894; z-score [10]: 1.57 (inactive)

Which results are given for CCOC(=O)C[C@H]1[C@H](OC(=O)c2ccccc2-c2ccccc2)[C@@H](NC(=O)Cc2ccc(OC)cc2)c2cc(OCCCO)ccc2N1C(=O)c1ccc2ccccc2n1?
z-score [1]: 0.637 and 1.07; z-score [2]: 1.49 and 0.317; z-score [3]: 0.633 and 0.244; z-score [4]: 0.218 and 0.868; z-score [5]: -0.765 and -0.644; z-score [6]: 3.65 and 1.61; z-score [7]: 0.611 (inactive) and 0.669 (inactive); z-score [8]: 0.257 and -0.354; z-score [9]: 0.82 and 0.248; z-score [10]: 1.26 (inactive) and 0.555 (inactive)

For C=CCN(CCCC)C(=O)C(c1cccs1)N(CCOCCO)C(=O)/C=C\C(=O)O (stereo not given), which z-score [1] is on record?
Its z-score is 1.12 and 0.149.

And the z-score [2]?
Its z-score is 0.185 and -0.242.

And the z-score [3]?
Its z-score is 0.914 and 0.824.

What about the z-score [4] of the same molecule?
The z-score was 1.04 and 1.56.

What about the z-score [5] of the same molecule?
Its z-score is 1.05 and -0.0726.

And the z-score [6]?
The z-score was 0.644 and 1.03.

And the z-score [7]?
Its z-score is 0.713 (inactive) and 0.0219 (inactive).

And the z-score [8]?
Its z-score is 0.835 and 0.00316.

And the z-score [9]?
Its z-score is -1.11 and -0.822.

And the z-score [10]?
The z-score was -0.557 (inactive) and -0.469 (inactive).

For CO[C@@H]1COC(=O)CC=C[C@H](C)COC(=O)[C@H](C)NC(=O)CC=C[C@H]1C, which z-score [1] is on record?
The z-score was 0.158.

And the z-score [2]?
The z-score was 0.31.

What about the z-score [3] of the same molecule?
Its z-score is 0.46.

What about the z-score [4] of the same molecule?
Its z-score is 0.122.

And the z-score [5]?
The z-score was 0.353.

What about the z-score [6] of the same molecule?
Its z-score is 1.04.

And the z-score [7]?
The z-score was 0.214 (inactive).

What about the z-score [8] of the same molecule?
Its z-score is -0.0124.

What about the z-score [9] of the same molecule?
Its z-score is 0.955.

What about the z-score [10] of the same molecule?
Its z-score is 0.162 (inactive).
